# Among all 5,500 compounds or so, about 2,000 (36%) were called active. Roughly 18% stayed inconclusive and do not appear here. Some of the results follow. Values without a mark were called inactive. No stated cut-off is given here; in the data, active means normalized growth mostly below about 0.91 (no sharp cut-off); inconclusive means no clear call, values can overlap the other calls; inactive means mostly above about 0.92. Where a SMILES comes first, the peptide text is derived from it. [ ]: non-standard residue; d: D form. Orn = NCCC[CH](N)C(=O)O
# Experiment: chemical genetic growth profiling, strain panel (AID 1159580);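 further: tested at 20 µM; growth read once vehicle control cultures reached saturation at 30 °C; 1 = growth at the plate median or of vehicle wells; lower values mean less growth of the strain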
# Conditions: S. cerevisiae deletion strains, growth OD, locus YOL012C, strain htz1
smiles,measurement,value
CC(C)CC1NC(=O)C(CCCN)NC(=O)C(C(C)C)NC(=O)C(Cc2ccc(O)cc2)NC(=O)C(CCC(=O)O)NC(=O)C(CC(=O)O)NC(=O)C(Cc2ccccc2)NC(=O)C(Cc2ccccc2)NC(=O)C2CCCN2C(=O)C(Cc2ccccc2)NC1=O (stereo unspecified) (cyclo(DEYV[Orn]LFPFF); configuration not given here),normalized growth,0.202
